Measurements published in PubChem BioAssay (NCI).
The panel holds about 83,000 compounds, 20% with a hit somewhere; the sample as a whole holds those more often.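 Cell lines were cultured in 96-well plates, exposed to a single compound concentration, and assessed for percent growth 48 hours later.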 The source made the active and inactive calls. The calls were made as follows: active = growth percent below 10; inactive = the rest.

test system: A549/ATCC NSCLC; assay: NCI-60 one-dose screen, 48 h (100 = growth as untreated, 0 = no growth, -100 = all killed); conditions: 10 µM unless noted

**Q.** For O=C1/C(=C/c2ccc(Cl)cc2)N=C(c2ccccc2)N1CCc1cccs1, which growth is on record?
**A.** 30.6% (inactive)

**Q.** Which growth does the source give for COc1ccc(Sc2ccc3[nH]c(=O)nc(N)c3c2)cc1 here?
**A.** 80.3% (inactive)

**Q.** COc1cc(C(=O)N(C(C)C)C2CCCCC2)cc(OC)c1OC was tested. Which growth did it give?
**A.** 97.2% (inactive)

**Q.** Which growth does the source give for COc1ccc(C2OCC(C)(C)CO2)cc1OC here?
**A.** 100% (inactive)

**Q.** Which growth does the source give for O=C(NCc1ccco1)C1CCN(S(=O)(=O)c2ccc(Cl)cc2)CC1 here?
**A.** 74.9% (inactive)

**Q.** Which growth does the source give for COc1ccc(-c2csc3c2-n2cccc2C3=O)cc1O here?
**A.** 11.9% (inactive)

**Q.** COC(=O)[C@@H]1CCCN1C(=O)[C@@H]1CCCN1C(=O)[C@@H](Cc1c[nH]c2ccccc12)NC(=S)Nc1cc(C(F)(F)F)cc(C(F)(F)F)c1 was tested. Which growth did it give?
**A.** 56.4% (inactive)

**Q.** For CCN1C(=O)C2(Nc3ccccc3S2)c2cc(C)ccc21 (stereo not drawn), which growth is on record?
**A.** 95.7% (inactive)

**Q.** For Cc1nc(-c2ccccc2)cc2c(O)c(C(=O)N/N=C/Cc3ccccc3)[nH]c(=O)c12, which growth is on record?
**A.** 105% (inactive)

**Q.** Which growth does the source give for O=S(=O)(/N=C1C=C/C(=N\S(=O)(=O)c2ccccc2)c2ccccc2\1)c1ccccc1 here?
**A.** 101% (inactive)

**Q.** For CCCOC(=O)c1ccc2c(c1)[N+](=O)C(C(=O)c1ccccc1)=C(C(F)(F)F)[N+]2=O, which growth is on record?
**A.** -88.1% (active)

**Q.** With CCCN(CCC)c1ccc(/C=C/c2ccc3cc(OCC)ccc3n2)cc1 as the compound, how does the growth read?
**A.** 87.4% (inactive)

**Q.** Which growth does the source give for COc1cccc(C2CC(=O)Nc3cc4c(cc32)CCC4)c1OC (stereo not drawn) here?
**A.** 47.8% (inactive)

**Q.** Which growth does the source give for CC1SC(c2ccc(Cl)cc2)N(CCc2cccs2)C1=O (stereo not drawn) here?
**A.** 1.08% (active)

**Q.** How did the growth turn out when COc1ccccc1/C=C/C(=O)/C=C/c1ccccc1O was run?
**A.** 6.86% (active)

**Q.** With COc1cc(/C=C/C(=O)C(=Cc2ccc(F)c(F)c2)C(=O)/C=C/c2ccc(O)c(OC)c2)ccc1O as the compound, how does the growth read?
**A.** 44.2% (inactive)

**Q.** With CC1(C)CC(=O)C2=C(C1)Nc1cc3c(cc1C2c1ccc(F)cc1)OCO3 (stereo not drawn) as the compound, how does the growth read?
**A.** 94.5% (inactive)

**Q.** For Nc1nc(N)c(C=Nc2ccc(Br)cc2)c(Nc2ccc(Br)cc2)n1, which growth is on record?
**A.** 77.2% (inactive)

**Q.** How did the growth turn out when COc1cc(/C=C2\C(=O)Nc3ccccc32)cc(OC)c1O was run?
**A.** 67.9% (inactive)

**Q.** Brc1ccccc1Nc1ccc2nnc(-c3ccncc3)n2n1 was tested. Which growth did it give?
**A.** 101% (inactive)

**Q.** With O=C(Nc1nc2ccccc2[nH]1)C(=O)Nc1nc2ccccc2[nH]1 as the compound, how does the growth read?
**A.** 97.5% (inactive)

**Q.** How did the growth turn out when COc1ccc(C2SC(C)C(=O)N2CCc2cccs2)cc1OC (stereo not drawn) was run?
**A.** 80.6% (inactive)

**Q.** With Oc1ccc(Cl)cc1CNc1nc2ccccc2[nH]1 as the compound, how does the growth read?
**A.** -14.1% (active)

**Q.** For CCOC(=O)c1c(-c2cc(OC)c(OC)c(OC)c2)csc1N, which growth is on record?
**A.** 96.9% (inactive)

**Q.** Which growth does the source give for COc1cc(C2CC(=O)Nc3c2ccc2ccccc32)cc(Br)c1OC (stereo not drawn) here?
**A.** 18.6% (inactive)

**Q.** How did the growth turn out when COc1cc(/C=C2\C(=O)N(c3c(Cl)cccc3Cl)c3ccccc32)cc(OC)c1O was run?
**A.** 16.9% (inactive)

**Q.** COC(=O)[C@H]1CCCN1C(=O)[C@H]1CCCN1C(=O)[C@@H](Cc1c[nH]c2ccccc12)NC(=S)Nc1cc(C(F)(F)F)cc(C(F)(F)F)c1 was tested. Which growth did it give?
**A.** 31% (inactive)

**Q.** For COc1cc(CNCCN2C(=O)c3ccc4c5c(ccc(c35)C2=O)C(=O)N(CCNCc2cc(OC)c(OC)c(OC)c2)C4=O)cc(OC)c1OC, which growth is on record?
**A.** -76.5% (active)

**Q.** For O=C1OCC2=C1C(c1ccc3c(c1)OCO3)CC(=O)N2c1cccc(Cl)c1 (stereo not drawn), which growth is on record?
**A.** 94.6% (inactive)

**Q.** For Cc1ccc(C2SCC(=O)N2NC(=O)c2[nH]c3ccc(F)cc3c2-c2ccccc2)cc1 (stereo not drawn), which growth is on record?
**A.** 74.1% (inactive)

**Q.** With O=C(Nc1ccccc1)Oc1cccc2cccnc12 as the compound, how does the growth read?
**A.** 93.3% (inactive)

**Q.** For CCOC(=O)c1sc(NC(=O)CN2CCC(Cc3ccccc3)CC2)nc1C, which growth is on record?
**A.** 104% (inactive)

**Q.** CN([N-]C(=O)CC(=O)[N-]N(C)C(=S)c1ccccc1)C(=S)c1ccccc1.[Cu+2] was tested. Which growth did it give?
**A.** -54.9% (active)

**Q.** Which growth does the source give for Clc1cccc(Cl)c1Nc1ccc2nnc(-c3ccncc3)n2n1 here?
**A.** 104% (inactive)

test system: 786-0 renal; assay: as above; conditions: 10 µM unless noted

**Q.** O=C1/C(=C/c2ccc(Oc3ccccc3)cc2)N=C(c2ccccc2)N1CCc1cccs1 was tested. Which growth did it give?
**A.** 84.5% (inactive)

**Q.** For O=C1/C(=C/c2ccc(Cl)cc2)N=C(c2ccccc2)N1CCc1cccs1, which growth is on record?
**A.** 50.9% (inactive)

**Q.** Which growth does the source give for COc1ccc(Sc2ccc3[nH]c(=O)nc(N)c3c2)cc1 here?
**A.** 104% (inactive)

**Q.** How did the growth turn out when COc1cc(C(=O)N(C(C)C)C2CCCCC2)cc(OC)c1OC was run?
**A.** 121% (inactive)

**Q.** Which growth does the source give for COc1ccc(C2OCC(C)(C)CO2)cc1OC here?
**A.** 110% (inactive)

**Q.** For O=C(NCc1ccco1)C1CCN(S(=O)(=O)c2ccc(Cl)cc2)CC1, which growth is on record?
**A.** 82.9% (inactive)

**Q.** For COc1ccc(-c2csc3c2-n2cccc2C3=O)cc1O, which growth is on record?
**A.** 1.66% (active)

**Q.** For COC(=O)[C@@H]1CCCN1C(=O)[C@@H]1CCCN1C(=O)[C@@H](Cc1c[nH]c2ccccc12)NC(=S)Nc1cc(C(F)(F)F)cc(C(F)(F)F)c1, which growth is on record?
**A.** 69.8% (inactive)

**Q.** With CCN1C(=O)C2(Nc3ccccc3S2)c2cc(C)ccc21 (stereo not drawn) as the compound, how does the growth read?
**A.** 113% (inactive)

**Q.** For Cc1nc(-c2ccccc2)cc2c(O)c(C(=O)N/N=C/Cc3ccccc3)[nH]c(=O)c12, which growth is on record?
**A.** 103% (inactive)

**Q.** How did the growth turn out when O=S(=O)(/N=C1C=C/C(=N\S(=O)(=O)c2ccccc2)c2ccccc2\1)c1ccccc1 was run?
**A.** 115% (inactive)

**Q.** CCCOC(=O)c1ccc2c(c1)[N+](=O)C(C(=O)c1ccccc1)=C(C(F)(F)F)[N+]2=O was tested. Which growth did it give?
**A.** -81.2% (active)

**Q.** With CCCN(CCC)c1ccc(/C=C/c2ccc3cc(OCC)ccc3n2)cc1 as the compound, how does the growth read?
**A.** 91.1% (inactive)

**Q.** For COc1cccc(C2CC(=O)Nc3cc4c(cc32)CCC4)c1OC (stereo not drawn), which growth is on record?
**A.** 79.6% (inactive)

**Q.** Which growth does the source give for CC1SC(c2ccc(Cl)cc2)N(CCc2cccs2)C1=O (stereo not drawn) here?
**A.** -49.4% (active)

**Q.** For O=C(O)c1ccccc1Oc1cc(-c2ccco2)nc(OCCBr)n1, which growth is on record?
**A.** 100% (inactive)

**Q.** How did the growth turn out when COc1ccccc1/C=C/C(=O)/C=C/c1ccccc1O was run?
**A.** -44% (active)

**Q.** Which growth does the source give for COc1cc(/C=C/C(=O)C(=Cc2ccc(F)c(F)c2)C(=O)/C=C/c2ccc(O)c(OC)c2)ccc1O here?
**A.** 40.8% (inactive)

**Q.** With CC1(C)CC(=O)C2=C(C1)Nc1cc3c(cc1C2c1ccc(F)cc1)OCO3 (stereo not drawn) as the compound, how does the growth read?
**A.** 109% (inactive)

**Q.** For Nc1nc(N)c(C=Nc2ccc(Br)cc2)c(Nc2ccc(Br)cc2)n1, which growth is on record?
**A.** 92.9% (inactive)

**Q.** How did the growth turn out when COc1cc(/C=C2\C(=O)Nc3ccccc32)cc(OC)c1O was run?
**A.** 83.2% (inactive)

**Q.** How did the growth turn out when Brc1ccccc1Nc1ccc2nnc(-c3ccncc3)n2n1 was run?
**A.** 101% (inactive)

**Q.** For O=C(Nc1nc2ccccc2[nH]1)C(=O)Nc1nc2ccccc2[nH]1, which growth is on record?
**A.** 108% (inactive)

**Q.** With COc1ccc(C2SC(C)C(=O)N2CCc2cccs2)cc1OC (stereo not drawn) as the compound, how does the growth read?
**A.** 92% (inactive)

**Q.** How did the growth turn out when Oc1ccc(Cl)cc1CNc1nc2ccccc2[nH]1 was run?
**A.** 60.7% (inactive)

**Q.** CCOC(=O)c1c(-c2cc(OC)c(OC)c(OC)c2)csc1N was tested. Which growth did it give?
**A.** 112% (inactive)

**Q.** For COc1cc(C2CC(=O)Nc3c2ccc2ccccc32)cc(Br)c1OC (stereo not drawn), which growth is on record?
**A.** 30.6% (inactive)

**Q.** For Cc1ccc(-c2nnc(COc3ccc(-c4nnc(N)s4)cc3)o2)cc1, which growth is on record?
**A.** 96.9% (inactive)

**Q.** With COc1cc(/C=C2\C(=O)N(c3c(Cl)cccc3Cl)c3ccccc32)cc(OC)c1O as the compound, how does the growth read?
**A.** 13.9% (inactive)

**Q.** COC(=O)[C@H]1CCCN1C(=O)[C@H]1CCCN1C(=O)[C@@H](Cc1c[nH]c2ccccc12)NC(=S)Nc1cc(C(F)(F)F)cc(C(F)(F)F)c1 was tested. Which growth did it give?
**A.** 62.5% (inactive)

**Q.** With COc1ncnc2c1ncn2C/C(Br)=C(\Br)CCl as the compound, how does the growth read?
**A.** 7.78% (active)

**Q.** For COc1cc(CNCCN2C(=O)c3ccc4c5c(ccc(c35)C2=O)C(=O)N(CCNCc2cc(OC)c(OC)c(OC)c2)C4=O)cc(OC)c1OC, which growth is on record?
**A.** -93.6% (active)

**Q.** With O=C1CN2CCC1C/C2=C\c1ccnc2c(Cl)cccc12 (stereo not drawn) as the compound, how does the growth read?
**A.** 103% (inactive)

**Q.** How did the growth turn out when O=C1OCC2=C1C(c1ccc3c(c1)OCO3)CC(=O)N2c1cccc(Cl)c1 (stereo not drawn) was run?
**A.** 110% (inactive)

**Q.** For Cc1ccc(C2SCC(=O)N2NC(=O)c2[nH]c3ccc(F)cc3c2-c2ccccc2)cc1 (stereo not drawn), which growth is on record?
**A.** 105% (inactive)

**Q.** How did the growth turn out when O=C(Nc1ccccc1)Oc1cccc2cccnc12 was run?
**A.** 99.9% (inactive)

**Q.** For CCOC(=O)c1sc(NC(=O)CN2CCC(Cc3ccccc3)CC2)nc1C, which growth is on record?
**A.** 96.9% (inactive)

**Q.** With CN([N-]C(=O)CC(=O)[N-]N(C)C(=S)c1ccccc1)C(=S)c1ccccc1.[Cu+2] as the compound, how does the growth read?
**A.** -72% (active)

**Q.** How did the growth turn out when Clc1cccc(Cl)c1Nc1ccc2nnc(-c3ccncc3)n2n1 was run?
**A.** 104% (inactive)
